PubChem BioAssay (EPA / NIEHS)
Results filed as inconclusive are left out. Calls of active or inactive are those of the source. Rule for the calls, unless noted: active = hit-call score of the fitted dose curve at least 0.9, where 1 is the maximum; inactive = score below 0.9.

How the values were obtained:
[1] = biological target: Myc proto-oncogene protein (Homo sapiens) (UniProt P01106); assay: ATG_Myc_CIS: Attagene CIS-FACTORIAL HepG2 Assay for human Myelocytomatosis (Myc) Proto-Oncogene Transcription Factor (AID 2282990); settings: HepG2, Attagene cis-reporter transcription factor activity; actives raise or lower the signal
Myc proto-oncogene protein (Homo sapiens), sequence (P01106 whole entry, looked up): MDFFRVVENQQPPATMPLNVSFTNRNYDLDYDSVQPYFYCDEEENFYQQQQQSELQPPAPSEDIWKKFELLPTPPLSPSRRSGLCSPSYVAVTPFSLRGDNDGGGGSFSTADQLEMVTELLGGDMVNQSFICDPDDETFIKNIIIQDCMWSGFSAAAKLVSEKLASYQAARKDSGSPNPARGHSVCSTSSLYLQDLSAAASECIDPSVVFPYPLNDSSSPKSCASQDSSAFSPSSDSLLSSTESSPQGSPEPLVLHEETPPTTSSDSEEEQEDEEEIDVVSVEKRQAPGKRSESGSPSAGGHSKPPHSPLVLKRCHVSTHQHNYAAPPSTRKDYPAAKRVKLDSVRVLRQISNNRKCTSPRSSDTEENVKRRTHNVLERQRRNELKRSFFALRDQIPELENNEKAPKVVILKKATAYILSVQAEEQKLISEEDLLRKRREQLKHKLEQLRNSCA
In short: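 Transiently transfected HepG2 cells bearing cis-promoter reporter units for endogenous transcription factors; 24 h exposure. Reporter mRNA measured by RT-PCR, 6-FAM primer extension, HpaI cut and capillary electrophoresis; bidirectional fit relative to DMSO.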

[2] = ATG_NF_kB_CIS: Attagene CIS-FACTORIAL HepG2 Assay for human Nuclear Factor Kappa B (NF-kB) (AID 2282991); settings: HepG2 Attagene cis-factorial NF-kB reporter mRNA; actives raise or lower the signal
In short: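 HepG2, transient multi-reporter transfection, cis promoter elements (endogenous TFs). 24 h exposure. Total RNA → RT → PCR → 6-FAM label → HpaI → CE. Gain/loss vs DMSO.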

[3] = ATG_NRF2_ARE_CIS: Attagene CIS-FACTORIAL HepG2 Assay for human Nuclear Factor Erythroid 2 Related Factor 2 (NFR2) response to Antioxidant Response Elements (ARE) (AID 2282992); settings: HepG2 Attagene ARE/NRF2 reporter, transcription factor activity; actives raise or lower the signal;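 for AC50: reporter mRNA level measured by RT-PCR and capillary electrophoresis fluorescence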
In short: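 Readout: reporter mRNA quantified by RT-PCR plus FAM-labelled primer extension, HpaI digestion and capillary electrophoresis, 24 h after dosing transfected HepG2 cells. Gain or loss of signal is fitted bidirectionally against DMSO baseline.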

[4] = ATG_Oct_MLP_CIS: Attagene CIS-FACTORIAL HepG2 Assay for human Octamer-Binding Transcription Factor (Oct) (AID 2282993); settings: HepG2 Attagene cis-factorial Oct reporter, mRNA; actives raise or lower the signal
In short: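 Using HepG2 cells bearing transfected cis-reporter constructs, mRNA induction was read after 24 h by fluorescent RT-PCR and capillary electrophoresis, with DMSO defining baseline for gain- or loss-of-signal fits.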

[5] = biological target: Cellular tumor antigen p53 (Homo sapiens) (UniProt P04637); assay: ATG_p53_CIS: Attagene CIS-FACTORIAL HepG2 Assay for human p53 Transcription Factor (AID 2282994); settings: HepG2 p53 cis-element reporter, Attagene mRNA; actives raise or lower the signal
Cellular tumor antigen p53 (Homo sapiens), sequence (P04637 whole entry, looked up): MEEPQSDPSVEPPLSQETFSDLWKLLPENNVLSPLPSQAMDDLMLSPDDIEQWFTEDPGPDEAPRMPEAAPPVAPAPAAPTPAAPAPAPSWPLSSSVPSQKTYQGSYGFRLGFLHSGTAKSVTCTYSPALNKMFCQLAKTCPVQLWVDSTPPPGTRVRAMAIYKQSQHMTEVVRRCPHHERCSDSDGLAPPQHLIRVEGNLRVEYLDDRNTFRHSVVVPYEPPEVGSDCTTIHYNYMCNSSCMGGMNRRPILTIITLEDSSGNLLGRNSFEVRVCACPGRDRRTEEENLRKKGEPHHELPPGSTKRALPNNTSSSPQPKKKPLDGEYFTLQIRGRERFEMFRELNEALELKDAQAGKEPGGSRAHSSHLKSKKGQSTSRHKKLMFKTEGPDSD
In short: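 Read-out: reporter mRNA by RT-PCR plus capillary electrophoresis with fluorescence detection. Human HepG2 liver cells carried transfected multi-reporter cis-element constructs, dosed 24 h. Gain or loss of signal fitted bidirectionally against DMSO control.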

[6] = BSK_3C_uPAR: BioMAP Diversity Plus: 3C Assay for Urokinase-type plasminogen activator receptor (uPAR) Biomarker Activity (AID 2282998); settings: BioMAP 3C HUVEC, uPAR biomarker ELISA; actives raise or lower the signal
In short: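 In this endothelial cell-based assay, human umbilical vein primary cells were treated with chemicals and harvested at 24 h. uPAR was quantified using ELISA, with gains or losses fitted relative to DMSO controls.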

[7] = BSK_3C_VCAM1: BioMAP Diversity Plus: 3C Assay for Vascular cell adhesion molecule 1 (VCAM1) Biomarker Activity (AID 2282999); settings: BioMAP 3C HUVEC, VCAM1 ELISA, cytokine-stimulated; actives raise or lower the signal
In short: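 HUVEC primary cells, 24 h compound exposure; VCAM-1 by ELISA; gain/loss of signal fitted bidirectionally vs DMSO baseline.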

[8] = BSK_4H_Eotaxin3: BioMAP Diversity Plus: 4H Assay for Eotaxin 3 Biomarker Activity (AID 2283000); settings: primary human endothelial cells (HUVEC); actives raise or lower the signal
In short: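 Chemicals were added to human umbilical vein endothelium cultures, and Eotaxin-3 was quantified by ELISA at 24 h. Values were derived by bidirectional fitting with DMSO serving as negative control and activity baseline.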

[9] = read-out: Intercellular Adhesion Molecule 1 (ICAM1), ICAM1 (gene 3383); assay: BSK_3C_ICAM1: BioMAP Diversity Plus: 3C Assay for Intercellular Adhesion Molecule 1 (ICAM1) Biomarker Activity (AID 2283003); settings: primary human endothelial cells (HUVEC); actives raise or lower the signal
In short: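 Using DMSO as baseline, bidirectional curve fitting was applied to ICAM-1 ELISA signals from HUVEC in the 3C system, measured 24 h after compound addition.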

[10] = biological target: human Retinoic Acid Receptor beta (RARb), RARB (gene 5915) (UniProt P10826); assay: ATG_RARb_TRANS: Attagene TRANS-FACTORIAL HepG2 Assay for human Retinoic Acid Receptor beta (AID 2283004; active = hit-call score of the fitted dose curve at least 0.9, where 1 is the maximum)
human Retinoic Acid Receptor beta (RARb), RARB (gene 5915), sequence (P10826 whole entry, looked up): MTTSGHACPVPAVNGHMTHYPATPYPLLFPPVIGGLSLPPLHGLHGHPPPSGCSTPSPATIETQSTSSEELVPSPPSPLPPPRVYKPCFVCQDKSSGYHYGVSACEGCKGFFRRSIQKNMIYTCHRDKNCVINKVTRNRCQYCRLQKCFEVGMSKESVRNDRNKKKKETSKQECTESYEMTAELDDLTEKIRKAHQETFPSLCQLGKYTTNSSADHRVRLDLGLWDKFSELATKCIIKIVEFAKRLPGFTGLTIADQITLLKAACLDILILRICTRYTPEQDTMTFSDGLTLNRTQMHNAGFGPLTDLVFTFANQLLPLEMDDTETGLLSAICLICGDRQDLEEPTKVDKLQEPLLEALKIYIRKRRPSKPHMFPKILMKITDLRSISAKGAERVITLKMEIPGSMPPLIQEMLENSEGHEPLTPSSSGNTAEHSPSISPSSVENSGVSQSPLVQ
In short: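 Transient transfection of HepG2 with multiple reporter units → chemical dosing, 24 h → total RNA isolation → RT with oligo(dT) → reporter-specific PCR, 6-FAM primer extension, HpaI digest → capillary electrophoresis. Positive direction vs DMSO control.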

[11] = BSK_3C_Proliferation: Cell Proliferation Assessment in the BioMAP Diversity Plus: 3C Assay (AID 2283006); settings: primary human endothelial cells (HUVEC)
In short: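 Measured here: sulforhodamine B (0.1%) staining of TCA-fixed sub-confluent umbilical vein endothelial cultures 48 h post-dosing, absorbance 560 nm. DMSO served as negative control and baseline; both signal gain and loss were modelled.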

[12] = biological target: Nuclear receptor subfamily 1 group I member 2 (Homo sapiens) (UniProt O75469); assay: ATG_PXR_TRANS: Attagene TRANS-FACTORIAL HepG2 Assay for human Pregnane X Receptor (PXR) (AID 2283008; active = hit-call score of the fitted dose curve at least 0.9, where 1 is the maximum)
Nuclear receptor subfamily 1 group I member 2 (Homo sapiens), sequence (O75469 whole entry, looked up, the tested form may be a part): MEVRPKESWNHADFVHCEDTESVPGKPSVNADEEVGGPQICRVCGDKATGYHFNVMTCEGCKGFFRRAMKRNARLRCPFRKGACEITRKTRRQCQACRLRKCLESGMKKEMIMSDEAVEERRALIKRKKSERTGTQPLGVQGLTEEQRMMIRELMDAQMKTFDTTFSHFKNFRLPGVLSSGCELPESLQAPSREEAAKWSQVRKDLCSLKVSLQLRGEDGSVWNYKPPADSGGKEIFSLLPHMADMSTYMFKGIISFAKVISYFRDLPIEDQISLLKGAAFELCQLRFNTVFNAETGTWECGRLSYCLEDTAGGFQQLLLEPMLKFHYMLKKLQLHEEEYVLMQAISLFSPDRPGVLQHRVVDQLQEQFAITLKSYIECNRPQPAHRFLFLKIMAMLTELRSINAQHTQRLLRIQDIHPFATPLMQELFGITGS
In short: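 Trans-factorial format: exogenous NR-Gal4 fusion activity, not endogenous factor, in transfected human HepG2 liver cells. After 24 h dosing, RNA isolated, reverse-transcribed, amplified and resolved by capillary electrophoresis; induction scored versus DMSO.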

[13] = biological target: human Peroxisome Proliferator-activated Receptor alpha (PPARa), PPARA (gene 5465) (UniProt Q07869); assay: ATG_PPARa_TRANS: Attagene TRANS-FACTORIAL HepG2 Assay for human Peroxisome Proliferator-activated Receptor alpha (PPARa) (AID 2283001; active = hit-call score of the fitted dose curve at least 0.9, where 1 is the maximum)
human Peroxisome Proliferator-activated Receptor alpha (PPARa), PPARA (gene 5465), sequence (Q07869 whole entry, looked up, the tested form may be a part): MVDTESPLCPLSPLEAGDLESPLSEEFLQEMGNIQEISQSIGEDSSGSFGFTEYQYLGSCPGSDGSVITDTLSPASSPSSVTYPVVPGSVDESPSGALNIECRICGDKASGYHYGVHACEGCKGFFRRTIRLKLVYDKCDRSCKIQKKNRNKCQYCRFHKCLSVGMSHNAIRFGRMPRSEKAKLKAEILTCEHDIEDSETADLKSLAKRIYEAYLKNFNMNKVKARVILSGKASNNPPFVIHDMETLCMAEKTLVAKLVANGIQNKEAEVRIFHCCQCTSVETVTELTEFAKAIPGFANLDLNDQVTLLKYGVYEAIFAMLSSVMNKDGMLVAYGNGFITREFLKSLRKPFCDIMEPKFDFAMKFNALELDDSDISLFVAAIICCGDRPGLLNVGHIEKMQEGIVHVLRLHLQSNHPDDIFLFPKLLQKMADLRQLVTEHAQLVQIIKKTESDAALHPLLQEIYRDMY
In short: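 Transient HepG2 transfection, GAL4-UAS reporters, NR-Gal4 chimeras; 24 h compound exposure. Readout: reporter transcripts by RT-PCR, 6-FAM primer extension, HpaI digest, capillary electrophoresis. Positive direction vs DMSO baseline.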

[14] = biological target: Retinoic acid receptor alpha (Homo sapiens) (UniProt P10276); assay: ATG_RARa_TRANS: Attagene TRANS-FACTORIAL HepG2 Assay for human Retinoic Acid Receptor alpha (RARa) (AID 2283005; active = hit-call score of the fitted dose curve at least 0.9, where 1 is the maximum)
Retinoic acid receptor alpha (Homo sapiens), sequence (P10276 whole entry, looked up, the tested form may be a part): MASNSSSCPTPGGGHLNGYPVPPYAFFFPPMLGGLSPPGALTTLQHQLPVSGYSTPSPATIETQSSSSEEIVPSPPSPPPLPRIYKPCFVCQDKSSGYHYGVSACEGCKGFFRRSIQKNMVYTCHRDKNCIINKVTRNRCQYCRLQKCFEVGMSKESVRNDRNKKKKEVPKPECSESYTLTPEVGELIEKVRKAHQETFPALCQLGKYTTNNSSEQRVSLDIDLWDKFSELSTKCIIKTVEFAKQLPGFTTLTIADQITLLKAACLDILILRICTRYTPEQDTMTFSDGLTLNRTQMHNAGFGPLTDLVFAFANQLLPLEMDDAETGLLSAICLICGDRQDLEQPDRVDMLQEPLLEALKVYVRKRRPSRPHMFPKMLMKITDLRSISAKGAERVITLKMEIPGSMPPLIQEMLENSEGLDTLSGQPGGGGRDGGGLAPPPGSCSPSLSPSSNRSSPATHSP
In short: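 HepG2 transiently transfected with multiplex GAL4-UAS reporter units including a human RARa–GAL4 chimera; 24 h compound exposure. Reporter mRNA quantified by RT-PCR, 6-FAM labeling and capillary electrophoresis; gain of signal versus DMSO.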

[15] = biological target: Peroxisome proliferator-activated receptor gamma (Homo sapiens) (UniProt P37231); assay: ATG_PPARg_TRANS: Attagene TRANS-FACTORIAL HepG2 Assay for human Peroxisome Proliferator-activated Receptor-gamma (PPARg) (AID 2283007; active = hit-call score of the fitted dose curve at least 0.9, where 1 is the maximum)
Peroxisome proliferator-activated receptor gamma (Homo sapiens), sequence (P37231 whole entry, looked up): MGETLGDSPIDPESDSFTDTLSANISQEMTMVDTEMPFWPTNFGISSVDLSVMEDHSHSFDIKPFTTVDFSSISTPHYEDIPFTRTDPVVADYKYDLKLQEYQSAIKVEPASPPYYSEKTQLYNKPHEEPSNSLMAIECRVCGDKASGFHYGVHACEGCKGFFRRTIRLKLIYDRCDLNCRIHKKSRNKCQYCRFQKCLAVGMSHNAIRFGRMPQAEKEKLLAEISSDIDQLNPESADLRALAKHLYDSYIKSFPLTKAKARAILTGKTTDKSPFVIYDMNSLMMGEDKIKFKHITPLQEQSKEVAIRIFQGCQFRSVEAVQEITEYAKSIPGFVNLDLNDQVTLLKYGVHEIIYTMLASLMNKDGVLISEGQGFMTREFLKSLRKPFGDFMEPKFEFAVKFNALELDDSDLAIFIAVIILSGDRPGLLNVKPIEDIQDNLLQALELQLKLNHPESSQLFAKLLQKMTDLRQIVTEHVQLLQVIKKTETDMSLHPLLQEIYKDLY
In short: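 Multiplexed reporter transcription units in HepG2, 24 h dosing, reporter transcripts quantified by fluorescent RT-PCR and capillary electrophoresis. Increase over DMSO scored.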

[16] = biological target: human Retinoic Acid Receptor gamma (RARg), RARG (gene 5916) (UniProt P13631); assay: ATG_RARg_TRANS: Attagene TRANS-FACTORIAL HepG2 Assay for human Retinoic Acid Receptor gamma (RARg) (AID 2283009; active = hit-call score of the fitted dose curve at least 0.9, where 1 is the maximum)
human Retinoic Acid Receptor gamma (RARg), RARG (gene 5916), sequence (P13631 whole entry, looked up, the tested form may be a part): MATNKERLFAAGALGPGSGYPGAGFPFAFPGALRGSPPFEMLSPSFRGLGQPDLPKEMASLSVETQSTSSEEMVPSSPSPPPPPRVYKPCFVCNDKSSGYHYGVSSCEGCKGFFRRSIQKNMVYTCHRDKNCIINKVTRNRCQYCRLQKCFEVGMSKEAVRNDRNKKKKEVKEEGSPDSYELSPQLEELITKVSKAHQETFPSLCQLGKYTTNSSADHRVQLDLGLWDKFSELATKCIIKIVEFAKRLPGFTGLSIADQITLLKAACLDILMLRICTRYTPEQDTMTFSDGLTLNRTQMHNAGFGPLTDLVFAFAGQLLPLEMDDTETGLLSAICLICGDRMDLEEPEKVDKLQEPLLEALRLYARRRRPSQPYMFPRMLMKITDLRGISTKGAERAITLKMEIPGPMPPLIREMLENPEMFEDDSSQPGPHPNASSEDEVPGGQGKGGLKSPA
In short: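 Gain-of-signal relative to DMSO is reported from fluorescent capillary electrophoresis of RT-PCR reporter products. These came from HepG2 cells expressing transfected RARg-GAL4 chimeras with UAS reporters, harvested 24 h after dosing.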

[17] = BSK_3C_TissueFactor: BioMAP Diversity Plus: 3C Assay for Tissue Factor Biomarker Activity (AID 2282997); settings: BioMAP 3C HUVEC, tissue factor biomarker readout; actives raise or lower the signal
In short: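 After a 24 h chemical exposure of primary human umbilical vein endothelial cells, Tissue Factor levels were quantified by ELISA.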

[18] = biological target: human RAR-related Orphan Receptor beta (RORb), RORB (gene 6096) (UniProt Q92753); assay: ATG_RORb_TRANS: Attagene TRANS-FACTORIAL HepG2 Assay for human RAR-related Orphan Receptor beta (RORb) (AID 2283010; active = hit-call score of the fitted dose curve at least 0.9, where 1 is the maximum)
human RAR-related Orphan Receptor beta (RORb), RORB (gene 6096), sequence (Q92753 whole entry, looked up, the tested form may be a part): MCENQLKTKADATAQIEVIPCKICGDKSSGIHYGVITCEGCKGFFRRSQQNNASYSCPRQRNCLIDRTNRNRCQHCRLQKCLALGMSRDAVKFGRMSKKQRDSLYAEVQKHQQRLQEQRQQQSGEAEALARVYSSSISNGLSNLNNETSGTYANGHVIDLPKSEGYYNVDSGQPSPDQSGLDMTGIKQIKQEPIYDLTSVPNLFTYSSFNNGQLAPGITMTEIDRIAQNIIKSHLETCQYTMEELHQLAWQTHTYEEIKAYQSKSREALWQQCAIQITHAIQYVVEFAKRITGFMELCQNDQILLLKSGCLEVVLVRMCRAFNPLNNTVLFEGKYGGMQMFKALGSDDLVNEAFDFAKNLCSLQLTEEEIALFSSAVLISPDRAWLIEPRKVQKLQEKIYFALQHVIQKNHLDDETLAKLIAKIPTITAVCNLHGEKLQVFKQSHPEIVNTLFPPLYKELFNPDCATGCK
In short: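 Multiplexed transcription-factor reporter assay: HepG2 cells transiently carrying NR-Gal4/GAL4-UAS constructs, 24 h treatment, mRNA quantified by RT-PCR plus capillary electrophoresis fluorescence; activity scored as induction over DMSO.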

[19] = biological target: human RAR-related Orphan Receptor gamma (RORg), RORC (gene 6097) (UniProt P51449); assay: ATG_RORg_TRANS: Attagene TRANS-FACTORIAL HepG2 Assay for human RAR-related Orphan Receptor gamma (RORg) (AID 2283011; active = hit-call score of the fitted dose curve at least 0.9, where 1 is the maximum)
human RAR-related Orphan Receptor gamma (RORg), RORC (gene 6097), sequence (P51449 whole entry, looked up, the tested form may be a part): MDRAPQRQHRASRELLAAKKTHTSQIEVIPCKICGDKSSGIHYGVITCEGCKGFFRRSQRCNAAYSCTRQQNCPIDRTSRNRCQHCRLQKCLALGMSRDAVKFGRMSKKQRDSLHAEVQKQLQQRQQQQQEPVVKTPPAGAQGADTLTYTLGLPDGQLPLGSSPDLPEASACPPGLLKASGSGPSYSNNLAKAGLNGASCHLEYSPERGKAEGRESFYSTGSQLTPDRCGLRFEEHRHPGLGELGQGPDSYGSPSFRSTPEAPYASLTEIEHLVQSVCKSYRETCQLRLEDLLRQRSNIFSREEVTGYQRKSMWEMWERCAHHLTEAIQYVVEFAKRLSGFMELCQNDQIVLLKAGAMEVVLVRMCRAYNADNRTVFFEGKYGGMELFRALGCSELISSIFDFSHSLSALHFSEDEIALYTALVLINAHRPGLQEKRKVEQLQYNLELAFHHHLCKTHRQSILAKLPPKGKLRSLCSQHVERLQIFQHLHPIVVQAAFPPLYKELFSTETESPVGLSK
In short: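 First, HepG2 liver cells were transfected with GAL4-UAS-driven reporter constructs and the RORg-Gal4 fusion. Next, they were treated with chemical for 24 h. Finally, reporter mRNA was quantified by RT-PCR and capillary electrophoresis, with upward activity fitted against DMSO.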

Measured: AC50

Cc1cccc(Nc2cc(Cl)nc(SCC(=O)O)n2)c1C
inactive: [1] | [2] | [3] | [4] | [5] | [6] | [7] | [8] | [9] | [10] | [11]
active: [12] 21 µM

CC(=O)Oc1ccccc1C(=O)O
active: [3] 68 µM | [15] 61.7 µM
inactive: [1] | [2] | [5] | [6] | [7] | [8] | [13] | [9] | [10] | [14] | [11] | [12] | [16]

Oc1ccc2ccccc2c1N=Nc1ccccc1
active: [3] 1.42 µM | [17] 6 µM | [8] 1.7 µM | [15] 3.87 µM
inactive: [1] | [2] | [5] | [6] | [7] | [13] | [9] | [10] | [14] | [11] | [12] | [16] | [18]

O=C(O)CCCCC(=O)O
inactive: [1] | [2] | [3] | [4] | [5] | [6] | [7] | [8] | [9] | [11] | [18] | [19]
